TRPML1 ag – human mucolipin-1 channel agonism. TRPML1-expressing cells, Ca2+ dye fluorescence, FDSS. activation, % (concentration not given with the values). hit rate 0.12% among 410,000. AID 624414; in the data active = activation above about 50%; inconclusive = mostly about 30% to 49%
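Calcium fluorescence on an FDSS kinetic reader gave the read-out. Tet-induced TRPML1-DL cells were plated overnight, dye-loaded (Ca8 with quencher, 45-90 min, room temperature, dark), then read 110 s after compound addition, and again 110 s after 4uM final 54-4 (EC80).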
D3 ag – D3 dopamine receptor (human) agonism; D3R DiscoveRx beta-arrestin cells, luminescence, 90 min; max activation, %; hit rate 0.58% among 410,000; AID 652048; in the data active = max activation above about 30%
Target sequence (P35462 whole entry, looked up): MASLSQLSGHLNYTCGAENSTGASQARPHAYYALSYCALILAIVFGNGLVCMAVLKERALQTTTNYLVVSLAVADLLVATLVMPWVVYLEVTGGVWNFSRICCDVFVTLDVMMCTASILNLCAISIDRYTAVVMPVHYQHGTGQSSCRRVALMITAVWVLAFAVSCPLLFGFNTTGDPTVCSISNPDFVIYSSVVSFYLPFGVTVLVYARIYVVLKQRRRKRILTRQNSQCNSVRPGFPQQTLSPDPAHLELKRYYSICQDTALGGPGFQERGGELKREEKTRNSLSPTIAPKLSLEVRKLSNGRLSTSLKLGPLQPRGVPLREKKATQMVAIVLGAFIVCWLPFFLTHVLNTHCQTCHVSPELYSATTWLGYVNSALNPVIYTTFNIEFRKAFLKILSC
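Agonist-mode cell screen: cells plated at 1500/well and incubated overnight at 37 °C, then exposed to library compounds for 90 min at 37 °C. Detection reagent was added for 30–60 min at room temperature, and luminescence was read.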
DRD3 antagonist – antagonists of human D3 dopamine receptor | max response, negative = inhibition, % | D3R cells, DiscoveRx beta-arrestin luminescence, antagonist mode; hits give low values | hit rate 2.5% among 360,000; in the data active = max response below about -50%; inconclusive = no clear call, values can overlap the other calls
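Cells plated overnight at 1500 cells/well, then exposed to library compounds with dopamine controls for 90 minutes at 37 degrees C. DiscoveRx reagent added for 30–60 minutes at room temperature; luminescence read, quantitative HTS format.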
TRPML1 blocker – human mucolipin-1 channel inhibition. hit rate 0.02% among 390,000. activity change, negative = inhibition, % (concentration not given with the values). AID 624415. TRPML1-inducible cells, Ca2+ dye fluorescence, FDSS; hits give low values; inhibition of EC80 agonist-evoked calcium signal; in the data active = activity change below about -50%; inconclusive = between about -30% and that limit;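 also: stimulus is agonist 54-4 at its EC80 concentration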
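Calcium fluorescence in TRPML1-DL cells induced overnight with Tet: a 110 s read after compound pin addition, then a 110 s antagonist read after challenge with 54-4 at 4 uM final (EC80).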
Hits are given with their value; n = inactive; u = inconclusive; x = not tested or not shown; + = active, no number. Shown are actives, neighbours in structure and some others; about 2.9% of the full set was active somewhere.

SMILES	TRPML1 ag	D3 ag	DRD3 antagonist	TRPML1 blocker
O=C(Nc1ccncc1)C1C(=O)c2ccccc2N(Cc2ccccc2)C1=O (stereo not given)	n	x	x	x
COCCCNC1=C(Cl)C(=O)c2ccccc2C1=O	n	n	n	n
O=C(COc1ccc(-n2cnnn2)cc1)NC1CCCCC1	n	n	-65.1	n
Cc1ccc(C(=O)COC(=O)CNC(=O)C(c2ccccc2)c2ccccc2)cc1[N+](=O)[O-]	n	n	-64.4	n
CC(C)(C)NC(=O)CN1CCC(O)(c2ccccc2)CC1	n	n	+	n
CC(C)(C)NC(=O)c1ccc2c(c1)N(CC(=O)NC1CCCC1)C(=O)C(C)(C)O2	n	n	n	n
Cc1ccc(CN2CCC(C)(Oc3ccc(Cl)cc3)C2)cc1 (stereo not given)	n	n	-95	x
CCCN1CNc2c(c(=O)[nH]c(=S)n2CCc2ccc(OCC)c(OCC)c2)C1	n	x	x	x
N#C/C(=C/c1ccc(O)c(O)c1)C(=O)NCc1ccc(Cl)cc1	n	n	-50	n
COc1ccccc1NC(=O)Cn1c(=O)c(CNc2ccccc2)cc2cc(OC)c(OC)cc21	n	n	x	n
CCCSc1nn2c(=O)c3ccccc3nc2s1	n	n	-51	n
O=C(CN1CCCC1)N1CCCc2ccccc21	n	n	u	n
O=C(CCCn1c(=S)[nH]c2cc3c(cc2c1=O)OCO3)N1CCN(c2ccc(F)cc2)CC1	n	35.8	n	n
COc1ccc(CCN2CC(C(=O)OCC(=O)c3c(N)n(CC(C)C)c(=O)n(C)c3=O)CC2=O)cc1OC (stereo not given)	n	n	n	n
CCC(C)NCCOc1cccc(Br)c1 (stereo not given)	n	n	-72	n
O=C(Cc1ccccc1)Nc1cccc([N+](=O)[O-])c1	n	n	n	n
Cc1ccccc1Nc1nc(N)c(C(=O)c2ccccc2Cl)s1	n	n	x	n
CC(O)(c1cccnc1)c1nc(-c2cccc(C(F)(F)F)c2)cs1 (stereo not given)	n	38	n	x
CCOC(=O)Cc1ccc(NC(=O)N2CC(C)Oc3ccc(Cl)cc32)cc1 (stereo not given)	n	n	x	n
COc1ccc(Cn2c(SCc3ccc(C(=O)NCc4cccs4)cc3)nc3ccncc32)cc1	n	n	x	n
COc1cc2c(-c3ccccc3O)nc3c(c(C)nn3-c3ccccc3)c2cc1OC	n	n	n	n
C(=C\c1ccnc2ccccc12)/c1cccnc1	n	x	x	x
CC1(C)CC(NS(=O)(=O)c2ccccc2)CC(C)(C)N1	n	n	n	n
O=C(NCc1cccnc1)c1ccc2sc([C@H]3C[C@H](O)[C@@H](CO)O3)nc2c1	n	n	-69	x
CC(C)Cc1nn2c(=O)cc(COC(=O)c3ccc(NC(=O)c4cccs4)cc3)nc2s1	n	n	x	-68
SMILES	TRPML1 ag	D3 ag	DRD3 antagonist	TRPML1 blocker
CCOc1ccccc1CNC(=O)c1cc(-c2ccc(OC)cc2)nc2ccc(C(C)C)cc12	n	n	x	n
CCOc1ccc2nc(NC(=O)c3ccccn3)sc2c1	n	n	-63.4	n
CCN(CC)CCN(C(=O)c1ccc2c(c1)OCCO2)c1nc2cc(C)cc(C)c2s1	n	n	u	n
O=C(CCC(F)(F)F)N1CCC(CO)(CCc2ccccc2)CC1	x	n	n	x
COC(=O)[C@@H](c1ccccc1)N(C)S(=O)(=O)c1cccc(S(=O)(=O)N(C)[C@@H](C(=O)OC)c2ccccc2)c1	73.6	n	n	n
O=C(NN1C(=O)c2ccccc2NC1c1ccc([N+](=O)[O-])o1)c1ccc([N+](=O)[O-])cc1 (stereo not given)	n	n	-61.5	n
CC(O)(c1cccc(F)c1)c1nc(-c2cccc(F)c2)cs1 (stereo not given)	n	n	u	x
CC1CCC(C(C)C)C(OC(=O)Cn2c(-c3ccc(F)cc3)[n+](C)c3ccccc32)C1 (stereo not given)	n	n	-72	n
CCN(CC)CCN(C(=O)c1ccc2c(c1)CCCC2)c1nc2c(C)cccc2s1	n	n	-51	n
CCOC(=O)c1oc2ccc(CNC3CCCCC3)c(Cl)c2c1C	n	n	-86.4	n
O=[N+]([O-])c1ccc2c(c1)C(N1CCN(CCO)CC1)Cc1ccc(F)cc1S2 (stereo not given)	n	n	-106.1	x
CCN1C(=O)[C@H]2[C@H]3CN=C(SCc4ccc(C)cc4)N3[C@@](Cc3ccccc3)(C(=O)OC)[C@H]2C1=O	n	n	-57	n
COc1ccccc1-c1noc(CCCC(=O)Nc2cccc(C(F)(F)F)c2)n1	n	n	x	n
CCCN(CCC)CC(O)CN(c1cc([N+](=O)[O-])ccc1OC)S(=O)(=O)c1ccccc1 (stereo not given)	n	n	-65.3	n
COC(=O)c1sccc1S(=O)(=O)N(CC(=O)NCc1ccccc1)c1ccc(C)cc1	n	n	x	n
CN(C)CCn1c(NC(=O)c2ccc(Cl)cc2)nc2ccccc21	n	n	-57.2	n
O=C(c1cc(-c2ccc(Cl)cc2)n[nH]1)N1CCN(S(=O)(=O)c2ccc(Br)s2)CC1	n	n	x	n
O=C(c1cn(-c2ccccc2)nc1-c1cccs1)N1CCOCC1	n	n	n	n
Nc1nc[nH]c(=O)c1N	n	x	x	x
Cn1cnc2c(=O)oc3ccc(S(=O)(=O)N4CCN(c5cccc(C(F)(F)F)c5)CC4)cc3c21	n	n	x	n
CCn1cc(CN2CCC(C(=O)Nc3ccc(Oc4ccccc4F)cc3)CC2)c(C)n1	n	n	u	n
Cc1ccc(-c2noc(-c3ccc(NC4CCCC4)c([N+](=O)[O-])c3)n2)cc1	n	n	x	n
O=C(NNC(=O)c1ccc2nonc2c1)Nc1ccc(Cl)cc1	n	n	-69	n
CCN(CC)C(=O)[C@H]1CC(CC(=O)NCCc2ccccn2)C(=O)N2CCc3c([nH]c4ccccc34)[C@]12C (stereo not given in full)	n	n	-54.5	n
Cc1ccsc1C(=O)N1CCC1(C)C(=O)NS(=O)(=O)c1ccccc1C(F)(F)F (stereo not given)	n	98.5	n	x
SMILES	TRPML1 ag	D3 ag	DRD3 antagonist	TRPML1 blocker
COc1cc(/C=C2\SC(=Nc3ccccc3)NC2=O)cc(Cl)c1O	76.9	n	u	n
Cn1c(NC(=O)c2ccc(F)cc2)nc2ccccc21	n	n	n	n
CCC(c1nnnn1C1CCCC1)N1CCN(Cc2ccccc2)CC1 (stereo not given)	n	n	-65	n
CCc1cccc2c(C(O)(c3c[nH]c4c(CC)cccc34)c3c[nH]c4c(CC)cccc34)c[nH]c12	n	x	x	x
COc1cc(OC)cc(-c2c(-c3cccs3)c3cc(-c4ccc(N(C)C)nc4)ccc3n2C)c1	n	46.7	n	n
Cc1ccc(/C=C2\NC(=S)NC2=O)cc1[N+](=O)[O-]	n	n	n	n
CCCCc1cc(=O)oc2c(CN3CCN(C)CC3)c(O)ccc12	n	n	n	n
CCOC(=O)/C=C(\C)Sc1cc(=O)oc2ccccc12	n	n	n	n
CCN(c1ccccc1)S(=O)(=O)c1ccc(NC(=O)c2nc(S(C)(=O)=O)ncc2Cl)cc1	n	n	-93	n
O=C(NCCc1ccccc1)c1ncn[nH]1	n	35	n	n

High-throughput results as filed in PubChem BioAssay.
